# Measured values published in PubChem BioAssay AID686934 (National Center for Advancing Translational Sciences (NCATS), 2013).
# Inconclusive results are not listed. Active and inactive are the calls of the source. Calls follow the shape of the dose curve; as a rule, active = well fitted curve in the direction sought with a large enough effect; inconclusive = small, poorly fitted or top-dose-only effect, or another doubt; inactive = no such curve, though single readings can be large or run the other way.
# Assay: qHTS screen for small molecules that inhibit ELG1-dependent DNA repair: SAR in Cell-Based Luciferin Counter Assay
# Details: cell-based luciferase counter-screen, luminescence; series mostly up to 45.7 µM
# Description: Cancer cells divide rapidly compared to normal cells in the body. During cell division, cancer cells need to duplicate their genome by DNA replication. The failure of genome duplication leads to cancer cells' death. Therefore, inhibitors of DNA replication could specifically kill cancer cells. Based on this concept, many chemotherapeutic agents were developed and have been used to treat cancer patients. However, there are a limited number of agents available in the clinical setting, and some of those that do exist have low efficacy and severe side effects. Therefore, if we can find the compounds that effectively block DNA replication either by directly damaging DNA or by inhibiting other cellular mechanisms, the options for cancer treatment will be broadened. With this in mind, we developed a quantitative high-throughput ELG1-luciferase reporter gene assay. Small molecules that specifically block ELG1 function in response to DNA damage can be identified by monitoring the suppression of luciferase activity. Since ELG1 defines a pathway for repairing DNA damage, agents blocking ELG1 function can be used to sensitize cancer cells to chemotherapeutic agents whose mechanism of action involves the induction of DNA damage. This assays is a counterscreen, that is more specifically, a cell-based luciferase assay following treatment with putative ELG1 antagonists to eliminate luciferase enhancers/inhibitors NIH Molecular Libraries Probe Production Network [MLPCN] NIH Chemical Genomics Center [NCGC] MLPCN Grant: R03 MH092164 Assay Provider: Kyungjae Myung, NHGRI, NIH
# 3 uL of substrate reagent will be pipetted into each well in 1536-well white, solid-bottom plates using a FRD dispenser, followed by addition of 23 nL of DMSO or compounds by pintool. After compound addition, 1 µL of luciferase will be added into the wells. The plates will be read in a ViewLux CCD-based plate reader.
row,Compound,outcome
1,COc1ccccc1/C=C/c1nc2ccccc2s1,inactive
2,CC(C)C(=O)SCCCCCCC(=O)Nc1nc(-c2ccccc2)cs1,inactive
3,CN(C)c1ccc(N=Nc2ccc(/C=C/c3ccnc4ccccc34)cc2)cc1,inactive
4,CCCC(=O)Oc1ccc2[nH]c(C(=O)c3cc4ccccc4[nH]3)cc2c1,inactive
5,CC(C)CN(C)c1ccc(/C=C2\C=Cc3ccccc32)cc1,inactive
6,COc1ccc(C2CC(c3c(O)cc(C)oc3=O)=NCCS2)c(OC)c1 (stereo not drawn),inactive
7,COc1ccc(-c2nc(-c3cccnc3)no2)cc1,inactive
8,COc1cccc2c1C(=O)/C(=C\c1ccc(N(C)C)cc1)C2,inactive
9,CN(Cc1ccco1)c1ncnc2ccc(-c3cccc(Cl)c3)cc12,inactive
10,Oc1ccc(/C=C/c2c(F)cccc2F)c2cccnc12,inactive
11,CN(C)c1cccc(-c2ccnc(N3CCC(C(N)=O)CC3)n2)c1,inactive
12,O=C(COc1ccccc1Cl)Nc1ccc(-c2nc3ccccc3s2)cc1,inactive
13,Cc1ccnc(NC(=S)N2CCN(c3ccc(N)cc3)CC2)c1,inactive
14,CN(C)c1cccc(-c2nnc(N3CCC(C(N)=O)CC3)s2)c1,inactive
15,CCCCCn1ncc2c3sc(C)cc3n(C)c2c1=O,inactive
16,Nc1ccc2cccnc2c1,inactive
17,O=c1[nH]c(=O)n([C@@H]2C[C@H](O)[C@H](CO)O2)cc1C(F)(F)F,inactive
18,O=S(=O)(c1c(F)cccc1F)N1CCN(S(=O)(=O)c2c(F)cccc2F)CC1,inactive
